Many of the other results were omitted from the sample, so the strongest signals are more common in it than they were.
Legend:
Test in all cases: glycan array binding signal (z-score within array); higher = stronger binding
Conditions in all cases: glycan notation: IUPAC condensed, linker removed
[1] = target: Gal(b1-4)GlcNAc(b1-3)Gal(b1-4)GlcNAc(b1-2)Man(a1-3)[Gal(b1-4)GlcNAc(b1-3)Gal(b1-4)GlcNAc(b1-2)Man(a1-6)]Man(b1-4)GlcNAc(b1-4)[Fuc(a1-6)]GlcNAc
Outline: (§1)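 The binding signal is a Z-score computed within each array and averaged over linkers. Arrays of the same protein sequence at different concentrations or buffers were also averaged together. Data originate from 3228 arrays in the Consortium for Functional Glycomics database, kept only where the protein sequence was available.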

[2] = target: Gal(b1-4)GlcNAc(b1-3)Gal(b1-4)GlcNAc(b1-3)Gal(b1-4)GlcNAc
Outline: as §1

[3] = target: Gal(b1-4)GlcNAc(b1-3)Gal(b1-4)GlcNAc(b1-3)Gal(b1-4)GlcNAc(b1-2)Man(a1-3)[Gal(b1-4)GlcNAc(b1-3)Gal(b1-4)GlcNAc(b1-3)Gal(b1-4)GlcNAc(b1-2)Man(a1-6)]Man(b1-4)GlcNAc(b1-4)GlcNAc
Outline: as §1

[4] = target: Gal(b1-4)GlcNAc(b1-3)Gal(b1-4)GlcNAc(b1-3)Gal(b1-4)GlcNAc(b1-2)Man(a1-3)[Gal(b1-4)GlcNAc(b1-3)Gal(b1-4)GlcNAc(b1-3)Gal(b1-4)GlcNAc(b1-2)Man(a1-6)]Man(b1-4)GlcNAc(b1-4)[Fuc(a1-6)]GlcNAc
Outline: as §1

[5] = target: Gal(b1-4)GlcNAc(b1-3)Gal(b1-4)GlcNAc(b1-3)Gal(b1-4)GlcNAc(b1-3)Gal(b1-4)GlcNAc(b1-2)Man(a1-3)[Gal(b1-4)GlcNAc(b1-3)Gal(b1-4)GlcNAc(b1-3)Gal(b1-4)GlcNAc(b1-3)Gal(b1-4)GlcNAc(b1-2)Man(a1-6)]Man(b1-4)GlcNAc(b1-4)[Fuc(a1-6)]GlcNAc
Outline: as §1

[6] = target: Gal(b1-4)GlcNAc(b1-3)Gal(b1-4)GlcNAc(b1-3)Gal(b1-4)GlcNAc(b1-3)Gal(b1-4)GlcNAc(b1-3)Gal(b1-4)GlcNAc(b1-2)Man(a1-3)[Gal(b1-4)GlcNAc(b1-3)Gal(b1-4)GlcNAc(b1-3)Gal(b1-4)GlcNAc(b1-3)Gal(b1-4)GlcNAc(b1-3)Gal(b1-4)GlcNAc(b1-2)Man(a1-6)]Man(b1-4)GlcNAc(b1-4)GlcNAc
Outline: as §1

[7] = target: Gal(b1-4)GlcNAc(b1-3)Gal(b1-4)GlcNAc(b1-3)Gal(b1-4)GlcNAc(b1-3)Gal(b1-4)GlcNAc(b1-3)Gal(b1-4)GlcNAc(b1-3)Gal(b1-4)GlcNAc(b1-2)Man(a1-3)[Gal(b1-4)GlcNAc(b1-3)Gal(b1-4)GlcNAc(b1-3)Gal(b1-4)GlcNAc(b1-3)Gal(b1-4)GlcNAc(b1-3)Gal(b1-4)GlcNAc(b1-3)Gal(b1-4)GlcNAc(b1-2)Man(a1-6)]Man(b1-4)GlcNAc(b1-4)GlcNAc
Outline: as §1

[8] = target: Gal(b1-4)GlcNAc(b1-3)Gal(b1-4)GlcNAc(b1-3)[Gal(b1-4)GlcNAc(b1-3)Gal(b1-4)GlcNAc(b1-6)]GalNAc
Outline: as §1

[9] = target: Gal(b1-4)GlcNAc(b1-6)GalNAc
Outline: as §1

Gal3S4S(b1-4)GlcNAc = target: Gal3S4S(b1-4)GlcNAc
Outline: as §1

Gal4S6S(b1-4)GlcNAc = target: Gal4S6S(b1-4)GlcNAc
Outline: as §1

GalNAc6S(b1-4)GlcNAc = target: GalNAc6S(b1-4)GlcNAc
Outline: as §1

[10] = target: GlcNAc6S(b1-3)Gal(b1-4)GlcNAc
Outline: as §1

[11] = target: Man(a1-2)Man(a1-3)[Man(a1-2)Man(a1-6)]Man
Outline: as §1

[12] = target: Man(a1-2)Man(a1-3)[Man(a1-2)Man(a1-6)]Man(a1-6)[Man(a1-2)Man(a1-2)Man(a1-3)]Man(b1-4)GlcNAc(b1-4)GlcNAc
Outline: as §1

Man(b1-4)GlcNAc = target: Man(b1-4)GlcNAc
Outline: as §1

Neu5Ac(a2-3)Gal = target: Neu5Ac(a2-3)Gal
Outline: as §1

[13] = target: Neu5Ac(a2-3)Gal(b1-3)GlcNAc(b1-4)Gal(b1-4)Glc
Outline: as §1

[14] = target: Neu5Ac(a2-3)Gal(b1-3)[GlcNAc(b1-6)]GalNAc
Outline: as §1

Neu5Ac(a2-3)Gal(b1-4)Glc = target: Neu5Ac(a2-3)Gal(b1-4)Glc
Outline: as §1

[15] = target: Neu5Ac(a2-3)Gal(b1-4)GlcNAc(b1-2)Man(a1-3)[Neu5Ac(a2-6)Gal(b1-4)GlcNAc(b1-2)Man(a1-6)]Man(b1-4)GlcNAc(b1-4)GlcNAc
Outline: as §1

[16] = target: Neu5Ac(a2-3)Gal(b1-4)GlcNAc(b1-6)[Gal(b1-3)]GalNAc
Outline: as §1

[17] = target: Neu5Ac(a2-3)[Neu5Ac(a2-6)]GalNAc
Outline: as §1

[18] = target: Neu5Ac(a2-6)Gal(b1-4)GlcNAc(b1-2)Man(a1-3)[Gal(b1-4)GlcNAc(b1-2)Man(a1-6)]Man(b1-4)GlcNAc(b1-4)GlcNAc
Outline: as §1

[19] = target: Neu5Gc(a2-3)Gal(b1-4)GlcNAc(b1-3)Gal(b1-4)GlcNAc(b1-2)Man(a1-3)[Neu5Gc(a2-3)Gal(b1-4)GlcNAc(b1-3)Gal(b1-4)GlcNAc(b1-2)Man(a1-6)]Man(b1-4)GlcNAc(b1-4)GlcNAc
Outline: as §1

B1: PX14343H-pdi-506-26-506 (Parabacteroides distasonis) (protein)
chain: QPTGTMTTDSKLTSKESALALTNSAYLKNTVFNKMTPGWGCNTILLLEYMTGKATSENSQSNYKDFQDLLVSDRSLYIEDWWQDCYAGIANCNLALQKLGEFENLDASLVNGYMAEVKFMRALYYFYLVRIFGDVPKITTVQSELGELQVSRAPVKEIYDEIIIPDLLEAEQSDLAFSDHTGRVSMGAVKALLADVYLTYAGYPLQGGKSYYAESAKRSLEVIKSNEYTLFTDYESLRLPSQNNKGEFIYQVQFSLNKRHNESVRIFLPSRSGISAYDLEYGSLIPTKEFVESFEKGDKRTEEKQYFFTNYKGHPSKFSPGAAELEFMDLNGYYIYKFFDQVAVDNTAKSDLNWSVYRYTDVLLMYAEAQVNADGTPNQQSIDIVNQIRGRAGLAPFKQTNASAFLEEVWDQRYFDLCYENKMWFDMLRTRKIRDDKSGEYVDFIGYKTNWGKVYTETQLLFPIPLSERQANPNLTQNQGY
With B1 the “glycan array binding signal (z-score)” value [1] was 6.92, the “glycan array binding signal (z-score)” value [2] was -0.114 and the “glycan array binding signal (z-score)” value [3] was 3.24. The “glycan array binding signal (z-score)” value [4] was 6.72, the “glycan array binding signal (z-score)” value [5] was 0.292 and the “glycan array binding signal (z-score)” value [6] was 0.552. For the same binder, the “glycan array binding signal (z-score)” value [7] was 4.45, the “glycan array binding signal (z-score)” value [8] was 0.311 and the “glycan array binding signal (z-score)” value [9] was -0.235. The “glycan array binding signal (z-score)” value (Gal3S4S(b1-4)GlcNAc) was -0.293, the “glycan array binding signal (z-score)” value (Gal4S6S(b1-4)GlcNAc) was -0.505 and the “glycan array binding signal (z-score)” value (GalNAc6S(b1-4)GlcNAc) was 0.278. For the same binder, the “glycan array binding signal (z-score)” value [10] was -0.337, the “glycan array binding signal (z-score)” value [11] was -0.49 and the “glycan array binding signal (z-score)” value [12] was -0.329. The “glycan array binding signal (z-score)” value (Man(b1-4)GlcNAc) was -0.406, the “glycan array binding signal (z-score)” value (Neu5Ac(a2-3)Gal) was -0.52 and the “glycan array binding signal (z-score)” value [13] was -0.388. For the same binder, the “glycan array binding signal (z-score)” value [14] was -0.522, the “glycan array binding signal (z-score)” value (Neu5Ac(a2-3)Gal(b1-4)Glc) was -0.335 and the “glycan array binding signal (z-score)” value [15] was 4.89. The “glycan array binding signal (z-score)” value [16] was -0.127, the “glycan array binding signal (z-score)” value [17] was -0.483 and the “glycan array binding signal (z-score)” value [18] was 2.9. For the same binder, the “glycan array binding signal (z-score)” value [19] was -0.486.

From the supplement of paper PMC8728848
